Bioassay records (PubChem)
USP30 block = blocks human USP30 ubiquitin-rhodamine cleavage; Q70CQ3; purified USP30, Ub-rhodamine cleavage fluorescence; inhibition, % at 25 µM; 47,000 tested, 5.3% active; AID 1645860
USP28 inh = human USP28 deubiquitinase inhibition; purified USP28, Ub-rhodamine cleavage fluorescence, 30 min; AID 1645857; 47,000 tested, 3% active; inhibition, % at 25 µM
Of the large screens only hits and unclear results are named; the others gave an inactive call. Rows were chosen to be rich in hits. Some 7% of all compounds tested hit in one or more screens of this group. Cut-off read from the data, not from the text of the source: active = inhibition above about 30%; inactive = the rest.

COc1ccc(CCNC(=O)Cn2cncn2)cc1OC	none
CC1(C)Cc2c(sc3nc(Cc4ccccc4)nc(SCC(=O)Nc4ccccc4)c23)CO1	USP30 block 56
Cc1cnnn1-c1ccc(C(=O)Nc2ccccc2F)cc1	USP30 block 34.0
Cc1[nH]c(C)c(S(=O)(=O)NC2CCCCC2)c1-c1nnc(C2CC2)o1	none
O=C(COC(=O)C(Cc1c[nH]c2ccccc12)NC(=O)c1ccccc1Cl)Nc1ccc([N+](=O)[O-])cc1C(F)(F)F (stereo not given)	none
Cc1ccc(C2/C(=C(\O)c3ccc(F)cc3)C(=O)C(=O)N2c2nc3ccc(F)cc3s2)cc1 (stereo not given)	none
Cc1ccc(CN2CCc3nc4cc(C5CC5)[nH]n4c(=O)c3C2)s1	USP30 block 32
COc1ccccc1-c1nc(-c2cccc(C(=O)N3CCCC3)c2)no1	none
CCOc1ccc(CNC(=O)c2noc(C)c2CN2CCOCC2)cc1	none
CC(=O)N1CCCC(c2nc(C)cc(-c3ccccc3C(=O)O)n2)C1 (stereo not given)	none
CCCn1c(=O)c2nscc2n(CC(=O)NCc2ccccc2)c1=O	none
Nc1c(C(=O)Nc2ccc(Cl)cc2)nnn1Cc1cccc(F)c1	none
COCCC(=O)N1C[C@@H]2OCC(=O)N(Cc3ccccc3)[C@@H]2C1	none
Cc1cn2nnc(C(=O)Nc3ccc(OC(F)(F)F)cc3)c2c(=O)[nH]1	USP30 block 53.7
Cc1ccc(CNC(=O)c2ccc3ccnc(N4CCN(c5ccccc5)CC4)c3c2)o1	none
Cc1ccc(CN2CC[C@@H]3[C@H]2C(=O)NC[C@H](CCC(=O)NCc2cccnc2)N3C)cc1	none
CN1CCN(C(=O)c2ccc3nnc(C4CCN(C(=O)N(C)C)C4)n3c2)CC1 (stereo not given)	none
CNC(=O)[C@@]12CCC3(CCN(C(=O)c4cccnc4)CC3)[C@@H]1CN(C)C2	none
O=C(CSc1ncnc2c1oc1ccccc12)NC1CCCCC1	USP30 block 33
N#Cc1c(-c2ccccc2)ccn(Cc2cccc(C(F)(F)F)c2)c1=O	USP30 block 44.0
O=C(Nc1cccc2ccccc12)C1CCCN(S(=O)(=O)Cc2ccccc2)C1 (stereo not given)	none
Cc1cn2c(S(=O)(=O)N3CCCCC3)c(C(C)C)nc2s1	none
N#Cc1cccc(NC(=O)Nc2cccn(Cc3ccc(F)cc3)c2=O)c1	USP30 block 38, USP28 inh 74
Cc1ccccc1Cn1c(CCNC(=O)c2ccco2)nc2ccccc21	none
Cc1cccc(Cn2cc(C(=O)O)c3ccccc3c2=O)c1	none
Clc1cccc(CN2CCC(N3CCc4ccccc4C3)CC2)c1	none
c1ccc(CNc2nn3c(-c4ccncc4)cnc3s2)cc1	none
CN[C@H]1C[C@@H]2O[C@](C)([C@H]1O)n1c3ccccc3c3c4c(c5c6ccccc6n2c5c31)C(=O)NC4	none
O=C(Cc1cccc2ccccc12)NCc1nnnn1-c1cccc(F)c1	none
CCCC(C)NC(=O)COC(=O)c1cc(-c2ccc(Cl)cc2)nc2ccccc12 (stereo not given)	none
CCN(c1ccc(NC(=O)CSc2nnc(-c3ccccc3)n2-c2ccc(OC)c(OC)c2)cc1)C(C)C	USP30 block 46, USP28 inh 41
COCCNC(=O)c1cccc2c1C(=O)N(C1CCCCC1)C2	none
CN1CCN(C(=O)c2oc3ccccc3c2NC(=O)c2cccc(F)c2)CC1	none
COc1ccc(C2/C(=C(\O)c3ccccc3)C(=O)C(=O)N2c2nc3ccc(F)cc3s2)cc1 (stereo not given)	USP30 block 54.8
COc1ccc(C(=O)O)cc1S(=O)(=O)N(CCc1ccccc1)Cc1ccccc1	USP30 block 39
Cc1cccc(-c2noc(CCn3c(=O)[nH]c4ccccc4c3=O)n2)c1	USP28 inh 30.4
Cc1ccc(C(=O)Nc2cc3c4c(c2)CC(=O)N4CCC3)cc1C	USP28 inh 72
CSc1ccccc1NC(=O)c1nnn2cc(C)[nH]c(=O)c12	none
CN1CC(c2nc3ccccc3n2CCCOc2ccc(Cl)cc2)CC1=O (stereo not given)	none
CC(C)CCn1c(=O)c2ccccc2n2c(CCC(=O)N3CCN(C(=O)c4ccco4)CC3)nnc12	none
COc1cc2c(c(OCC(=O)Nc3ccc4c(c3)OCCO4)c1)C(=O)O[C@@H](C)CCCC(=O)CCCCC2	USP30 block 51.3
CC1Cc2cc(S(=O)(=O)NCCN3CCCCCC3)ccc2N1C(=O)C1CC1 (stereo not given)	USP28 inh 39
COc1cc(Cl)ccc1Oc1ncnc2sc(C)c(C)c12	USP30 block 46
O=C(Cn1c(=O)n(Cc2ccccc2)c(=O)c2ncccc21)N1CCCc2ccccc21	none
CCc1nc2sc(C(C)C)nn2c1S(=O)(=O)N1CCCCCC1	USP30 block 36
CCOC(=O)N1CCN(c2nc3c(c(=O)n(C)c(=O)n3C)n2CCSc2nnnn2-c2ccccc2)CC1	none
COC(=O)c1ccc(NC(=O)/C=C/c2ccc(F)cc2)cc1	USP30 block 90.3, USP28 inh 95.6
COc1ccc(-c2cc3c(=O)n(CC(=O)Nc4ccccc4C)ccn3n2)cc1	USP30 block 31
O=C(c1ccc2c(c1)N(Cc1ccc(F)cc1)C(=O)c1ccccc1S2=O)N1CCN(c2ccccn2)CC1 (stereo not given)	USP30 block 39.5
CNC(=O)c1cnc2n1CC(c1cccc(C(F)(F)F)c1)CC2 (stereo not given)	none
COc1ccc(CN2CCC3(Cc4ccccc4CNC3=O)C2)cc1 (stereo not given)	none
Cc1sc(-c2ccccn2)nc1OC(=O)c1cccc(C(F)(F)F)c1	none
O=C(Nc1nccn(-c2ccc3c(c2)CCC3)c1=O)c1cccc(F)c1	none
N=C1/C(=C/c2cn(Cc3ccc(F)cc3)c3ccccc23)C(=O)N=C2SC(Cc3ccccc3)=NN12	none
COC(=O)c1cc(NC(=O)/C=C/c2ccc(C(C)C)cc2)ccc1N1CCOCC1	none
Cc1ccc(S(=O)(=O)N(C)c2c(C)ccc(S(=O)(=O)N3CCCCC3)c2C)cc1	USP30 block 30.1
COCc1cc(C)nc2sc3c(c12)N(C(C)=O)C(c1ccc(F)cc1)NC3=O (stereo not given)	none
O=C1CN(C(=O)COC(=O)c2ccc(Cl)cc2)c2ccccc2N1	none
Cc1nn(-c2ccccc2)c2c1nc(CCC(=O)NC1CCCCC1)c(=O)n2C	none
Cc1ccc(S(=O)(=O)N2CCN(C(=O)N3CCOCC3)C2)cc1	none
COc1ccc(O)c(C(=O)c2cc(C#N)c(=O)n(-c3cccc(C(F)(F)F)c3)c2)c1	none
CC(C)=CCC/C(C)=C/CC/C(C)=C/Cc1c(C)[nH]c2ccccc2c1=O	none
Cc1cccc(NC(=O)C2CCCN(C(=O)c3ccc(Cl)cc3)C2)c1C (stereo not given)	none
Cc1cccc(-n2c(Cc3cc(=O)[nH]c(=O)[nH]3)nnc2SCC(=O)NCc2ccccc2Cl)c1	USP30 block 30.9
O=C1CC(C(=O)Nc2cccc(Br)c2)c2ccc(F)cc2N1 (stereo not given)	USP28 inh 39
COc1ccccc1CNC(=O)c1sc2nc(C)cc(C)c2c1-n1cccc1	none
O=C(COc1ccccc1F)Nc1ccc(N2CCCCC2)c(F)c1	none
Cc1noc(-c2ccnc(-n3cnc(C(=O)NCc4ccccc4)c3)c2)n1	none
